SUMO HTRF inh: inhibitors of in vitro SUMOylation cascade, primary screen, biochemical, HTRF, uHTS; SUMO-conjugating enzyme UBC9 (Homo sapiens), P63279; HTRF SUMOylation assay, SAE1/SAE2 + UBC9; inhibition, % at 35 µM; 290,000 compounds, 0.36% hits; in the data active = inhibition above about 50%, passing the limit was not always enough
PKD1 inh: inhibitors of human PKD1 kinase, biochemical, fluorescence polarization | Serine/threonine-protein kinase D1 (Homo sapiens), Q15139 | PKD1 kinase fluorescence polarization assay | AID 797, 2007 | 200,000 compounds, 0.056% hits | inhibition, % (concentration not given with the values); in the data active = inhibition above about 50%
p97 inhibitor: inhibitors of human p97 ATPase, primary screen, biochemical; Transitional endoplasmic reticulum ATPase (Homo sapiens), P55072; recombinant p97 ATPase, Kinase-Glo ATP luminescence, 3 h; 220,000 compounds, 0.42% hits; inhibition, % at 8 µM; in the data active = inhibition above about 15%;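 also: 0% = DMSO vehicle and 100% = wells lacking enzyme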
DTT redox prof: compounds producing H2O2 with reducing agent – biochemical, NIH compound library profiling, artefact control for MLSCN library redox annotation, primary screen; AID 878, 2007; 200,000 compounds, 0.03% hits; DTT-dependent redox cycling H2O2, phenol red/HRP absorbance; 100% = 100 µM peroxide control, 0% = buffer; activation, % at 10 µM;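 active = activation of at least 50% relative to the plate's high and low controls in the primary single-dose screen; inactive = activation below 50%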;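 also: compound incubated with DTT at 0.8 mM final as the reducing agent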
Furin inh: human furin inhibitors, primary screen, biochemical, fluorescence intensity | 220,000 compounds, 0.061% hits | P09958 | purified furin, fluorogenic substrate cleavage | inhibition, % at 20 µM or 30 µM; in the data active = inhibition above about 25%
FAS TE block: FAS thioesterase domain inhibitors, primary screen, biochemical, fluorescence intensity, uHTS | Fatty acid synthase (Homo sapiens), P49327 | recombinant FAS-TE, OMFH fluorogenic substrate, fluorescence endpoint | inhibition, % at 15 µM | 360,000 compounds, 0.67% hits | AID 602261, 2012;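 active = compounds whose normalised, plate-corrected inhibition of enzyme fluorescence in the single-dose primary screen is 50% or more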;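 also: 0% = DMSO with enzyme and 100% = substrate without enzyme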
FAS-TE conf: FAS thioesterase domain inhibitors, confirmation, biochemical, fluorescence intensity, single concentration; shares compounds with FAS TE block; recombinant FAS-TE, OMFH fluorogenic substrate; inhibition, % at 15 µM; 2,300 compounds, 45% hits;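 active = compounds inhibiting the enzyme by at least 50% at 15 µM in any one of the replicates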;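 also: 0% = enzyme with DMSO only and 100% = wells lacking enzyme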
* hit, by the source's call; / = not tested or not shown. Shown are actives, neighbours in structure and some others; about 1.2% of the full set was active somewhere.

SMILES	SUMO HTRF inh	PKD1 inh	p97 inhibitor	DTT redox prof	Furin inh	FAS TE block	FAS-TE conf
O=C(Nc1ccc(F)cc1)Oc1ccccc1N1CCOCC1	0.3	/	4.6	/	-15.4	-0.5	/
CC(=O)Nc1cc(-c2cccc(C(=O)NCCO)c2)cn2c(-c3cccc(C(F)(F)F)c3)cnc12	/	/	/	/	/	3.7	/
O=C1NC(Cc2ccc(O)cc2)c2nc3cc(F)c(F)cc3c(=O)n2-c2ncccc21 (configuration not stated)	/	/	/	/	/	1.0	/
N#Cc1ccccc1Sc1ccccc1C(=O)Nc1ccc2ccccc2c1	-20.5	7.9	9.7	2.9	-15.6	59.5*	37.5
COc1ccc(Cn2c(C)nc3ccc([N+](=O)[O-])cc3c2=O)cc1	3.9	/	/	/	/	70.0*	47.8*
Cc1nn(C)c(C)c1S(=O)(=O)N(CC(=O)NCCCN1CC(C)CC(C)C1)c1ccc(C(C)C)cc1 (configuration not stated)	6.9	/	/	/	/	-7.6	/
Cc1cc(C)c(S(=O)(=O)ON2C(=O)c3ccccc3C2=O)cc1C	-3.9	-1.9	14.0	-3.5	-5.2	90.8*	95.0*
O=C(COC(=O)CNC(=O)c1ccccc1)NCCNC(=O)COC(=O)CNC(=O)c1ccccc1	/	/	/	/	/	-7.2	/
CCc1ccc([C@@H]2C[C@H]3[C@@H](CN2S(=O)(=O)c2ccc(C)cc2)C(=O)C[C@@H](c2ccccc2F)N3S(=O)(=O)c2ccc(C)cc2)cc1	/	/	/	/	/	26.3	/
CCCCCC(=O)OCc1ccc(C2=CC(=O)CC(C)(C)C2=O)cc1	/	/	/	/	/	64.4*	56.4*
Cc1ccc(OCc2cc(C(=O)N3CCCC(O)C3)no2)cn1 (configuration not stated)	6.1	/	/	/	/	-8.2	/
CC(C)(C)OC(=O)N[C@@H](Cc1ccccc1)c1nnc(S(=O)(=O)Cc2ccccc2)o1	-8.5	-9.9	-1.1	2.7	-23.2	/	/
O=S(=O)(Nc1ccc(-c2csc(-c3ccccc3)n2)cc1)c1ccccc1	-16.2	4.3	3.0	0.0	-9.2	58.7*	43.6*
CN(C(=O)COC(=O)c1c[nH]c2ccccc12)c1ccccc1	/	/	/	/	/	-5.3	/
CS(=O)(=O)c1ccc(-c2csc(C(O)c3cccc(Cl)c3)n2)cc1 (configuration not stated)	/	/	/	/	/	52.3*	17.3
COC(=O)c1ccccc1NC(=S)NC(=O)c1ccc2ccccc2c1	-3.8	-5.1	5.5	-0.1	-11.9	31.5	/
O=C(NC(=S)N1CCN(c2ccc(F)cc2)CC1)C12CC3CC(CC(C3)C1)C2	21.6	-3.8	-1.7	0.0	6.5	6.9	/
O=C(O)c1ccc(N/N=C/c2ccc(-c3cccc(Cl)c3)o2)cc1	24.7	/	8.1	/	-22.8	25.6	/
O=C(COC(=O)c1cc([N+](=O)[O-])ccc1N1CCOCC1)NCc1ccccc1	/	/	/	/	/	83.3*	90.4*
CCC(=O)N1CCC2(CC1)Oc1ccc(Cl)cc1C(=O)C21CC(c2cccnc2)=NO1 (configuration not stated)	7.7	/	/	/	-33.0	-4.1	/
COc1ccc(-c2cnnn2-c2ccc(NC(=O)c3ccc(S(=O)(=O)N4CCCCC4)cc3)cc2)cc1	12.5	-10.4	-6.5	-0.4	7.6	57.9*	-1.3
O=[N+]([O-])c1ccc(Sc2nc3ccccc3o2)c([N+](=O)[O-])c1	1.7	2.5	4.0	0.3	-0.5	50.3*	49.5*
N#Cc1cc(-c2ccc(Cl)cc2)cn(Cc2c(Cl)cccc2Cl)c1=O	-15.4	7.3	-2.6	1.0	6.6	61.7*	26.9
CC(=O)C[C@@H](O)CC(=O)[C@@H]1OC(=O)CCCCCc2ccccc21	/	/	/	/	/	-10.6	/
CCOc1ccccc1N1CCN(C(=S)NC(=O)C23CC4CC(CC(C4)C2)C3)CC1	-6.5	6.5	1.4	0.2	-4.4	51.1*	14.8
Cc1occc1C(=O)NNC(=O)c1ccccc1[N+](=O)[O-]	15.2	/	/	/	/	-5.3	/

Bioassay records from PubChem BioAssay.
